Measurements from PubChem BioAssay (EPA / NIEHS).
Inconclusive results are not listed. Active and inactive are the calls of the source. The calls were made as follows: active = hit-call score of the fitted dose curve at least 0.9, where 1 is the maximum; inconclusive = response in the unintended direction; inactive = score below 0.9.

Each molecule was assayed on Cytochrome P450 3A4 (Homo sapiens) (UniProt P08684) (assay: CLD_CYP3A4_48hr: CellzDirect (CLD) Gene Expression Assay for xenobiotic metabolism (CYP3A4) at 48 hours (AID 2283698)).
Experimental: CLD_48hr is a cell-based, multiplexed-readout assay that uses hepatocyte, a human liver primary cell, with measurements taken at 48 hours after chemical dosing in a 96-well plate.CLD_CYP3A4_48hr is one of 16 assay component(s) measured or calculated from the CLD_48hr assay. It is designed to make measurements of mRNA induction, a form of inducible reporter, as detected with chemiluminescence signals by Quantitative Nuclease Protection Assay (qNPA) technology.Data from the assay component CLD_CYP3A4_48hr was analyzed at the endpoint, CLD_CYP3A4_48hr, in the positive analysis fitting direction relative to DMSO as the negative control and baseline of activity. Using a type of inducible reporter, gain-of-signal activity can be used to understand changes in the reporter gene as they relate to the gene CYP3A4. Furthermore, this assay endpoint can be referred to as a primary readout. To generalize the intended target to other relatable targets, this assay endpoint is annotated to the cyp intended target family, where subfamily is xenobiotic metabolism.
Human hepatocyte cultures were treated daily for two consecutive days with fresh dosing solutions containing appropriate concentrations of the 320 ToxCast chemicals (chemical identities were blinded to CellzDirect and other ToxCast collaborators), vehicle control (0.2% DMSO), and positive control inducers as summarized in Table 1. Due to the large number of treatment groups and chemicals examined, the ToxCast chemicals were divided into two groups (spanning two independent cultures of hepatocytes from separate donor preparations (Hu778: ToxCast plates 1 and 2; Hu776: ToxCast plates 3 and 4). Each preparation of human hepatocyte cultures was treated with respective vehicle control, medium only control, set of six positive controls/reference chemicals for the five hepatic receptor pathways, and a subset of eight of the ToxCast chemicals (indoxacarb, pyrithiobac-sodium, norflurazon, cyhalofop-butyl, methomyl, thiram, acetochlor, and propiconazole). These replicate data, coupled with internal replicates designed within the blinded ToxCast chemical library, provided additional data to evaluate interindividual differences between hepatocyte preparations and their potential impact on chemical profiles.Cell morphology and integrity were evaluated using phase-contrast microscopy as an indicator of hepatocyte cell health (Tyson & Green, 1987). Cultures for each treatment group (i.e., media, vehicle [0.2% DMSO], positive control inducers [multiple concentrations], and the ToxCast chemicals [multiple concentrations]) were observed and cell morphology was assessed relative to vehicle control cultures at each harvest time point (0, 6, 24, or 48 h). […] Images were evaluated at the conclusion of the study to assess changes in cell integrity and account for the effects of chemical exposure on uncharacteristic changes in concentration-dependent gene expression profiles. The results from these determinations of apparent cytotoxicity were annotated (yes/no) alongside the corresponding qNPA data for reference.At the conclusion of each treatment period, hepatocyte cultures (96-well) were washed with 1 volume of HBSS, lysed by addition of 25 ul ArrayPlate lysis buffer (HTG, Tucson, AZ), and 70 ul/well of Denaturation Oil, denatured by incubation at 95C for 10 min, and frozen at approximately -70C until analysis by nuclease protection assay (qNPA) (Roberts et al., 2007). For qNPA analysis, cell lysates were thawed at 50C for approximately 30 min, qNPA probes were added, and samples were incubated at 95C for 10 min to begin the detection process by denaturing the target RNA, dissociating the duplexes and secondary structure hybridization. At the conclusion of the hybridization period, S1 nuclease reagent was added to each sample to digest all nonprotected nucleotides at 50C for 60-90 min. […]

Chain of Cytochrome P450 3A4 (Homo sapiens) (P08684 whole entry, looked up): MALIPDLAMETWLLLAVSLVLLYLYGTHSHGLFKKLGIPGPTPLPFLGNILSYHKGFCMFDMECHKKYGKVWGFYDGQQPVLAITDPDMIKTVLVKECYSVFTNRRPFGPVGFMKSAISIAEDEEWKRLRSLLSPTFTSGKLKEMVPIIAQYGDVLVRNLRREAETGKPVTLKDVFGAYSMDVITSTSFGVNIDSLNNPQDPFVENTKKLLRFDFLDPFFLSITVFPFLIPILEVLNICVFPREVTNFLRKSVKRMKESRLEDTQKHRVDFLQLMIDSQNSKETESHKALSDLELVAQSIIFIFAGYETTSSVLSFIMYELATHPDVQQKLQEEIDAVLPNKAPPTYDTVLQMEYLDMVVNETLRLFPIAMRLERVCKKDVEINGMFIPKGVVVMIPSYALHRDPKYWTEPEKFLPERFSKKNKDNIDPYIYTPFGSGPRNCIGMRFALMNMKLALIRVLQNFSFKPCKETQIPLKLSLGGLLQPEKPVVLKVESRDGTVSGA

| Structure (SMILES) | AC50 | outcome |
| --- | --- | --- |
| CC(C)(C)[C@@H](O)[C@@H](Cc1ccc(Cl)cc1)n1cncn1 | 2.15 µM (active) |  |
| CCOC(=O)[C@H](C)Oc1ccc(Oc2nc3ccc(Cl)cc3o2)cc1 |  | inactive |
| S=C([S-])NCCNC(=S)[S-].[Mn+2] |  | inactive |
| Cc1nn(C)c(Oc2ccccc2)c1C=NOCc1ccc(C(=O)OC(C)(C)C)cc1 |  | inactive |
| CCC(C)OC(=O)N1CCCCC1CCO (stereo not given) |  | inactive |
| CCN(Cc1c(F)cccc1Cl)c1c([N+](=O)[O-])cc(C(F)(F)F)cc1[N+](=O)[O-] | 1.9 µM (active) |  |
| CCCCOC(=O)[C@@H](C)Oc1ccc(Oc2ccc(C(F)(F)F)cn2)cc1 |  | inactive |
| CCCCOC(=O)C(C)Oc1ccc(Oc2ccc(C(F)(F)F)cn2)cc1 (stereo not given) |  | inactive |
| c1ccc(Nc2ccccc2)cc1 |  | inactive |
| O=C(O)C1(C(=O)Nc2ccc(Cl)cc2Cl)CC1 |  | inactive |
| COCCO |  | inactive |
| COC(=O)CSc1cc(N=c2sc(=O)n3n2CCCC3)c(F)cc1Cl | 4.08 µM (active) |  |
| CC1(C)C(C=C(Cl)Cl)C1C(=O)OCc1cccc(Oc2ccccc2)c1 (stereo not given) |  | inactive |
| CCOC(=O)COc1cc(-n2ncc(C(F)(F)F)c(C)c2=O)c(F)cc1Cl | 5.32 µM (active) |  |
| CCNc1nc(N)nc(Cl)n1 |  | inactive |
| CCSC(=O)N(CC(C)C)CC(C)C |  | inactive |
| CN(C)C(=O)Nc1ccc(Cl)c(Cl)c1 |  | inactive |
| Oc1ccc(C(c2ccc(O)cc2)C(Cl)(Cl)Cl)cc1 |  | inactive |
| C#CCOC(=O)[C@@H](C)Oc1ccc(Oc2ncc(Cl)cc2F)cc1 |  | inactive |
| CCOC(=O)NCCOc1ccc(Oc2ccccc2)cc1 |  | inactive |
| CCOC(=O)C(C)Oc1ccc(Oc2cnc3cc(Cl)ccc3n2)cc1 (stereo not given) |  | inactive |
| CCCN(CCC)C(=O)SCC |  | inactive |
| COC(=O)c1cccc(C)c1S(=O)(=O)NC(=O)Nc1nc(OCC(F)(F)F)nc(N(C)C)n1 | 20 µM (active) |  |
| CCCN(CCC)c1c([N+](=O)[O-])cc(C(F)(F)F)c(N)c1[N+](=O)[O-] | 7.62 µM (active) |  |
| CSC(=O)c1cccc2nnsc12 |  | inactive |
| COC(=O)c1c(Cl)nn(C)c1S(=O)(=O)NC(=O)Nc1nc(OC)cc(OC)n1 | 6.72 µM (active) |  |
| OB(O)O |  | inactive |
| COc1c(Cl)ccc(Cl)c1C(=O)O |  | inactive |
| CCCCC(CC)CN1C(=O)C2C3C=CC(C3)C2C1=O (stereo not given) | 20 µM (active) |  |
| CCCCCOC(=O)COc1cc(N2C(=O)C3=C(CCCC3)C2=O)c(F)cc1Cl |  | inactive |
